The nature of this test: SNB-19 glioblastoma cell viability loss, dose response, HRAS target identification, Alamar Blue fluorescence, 8/24/48 h, dry powder (AID 720600). A general note: Resazurin is reduced to fluorescent resorufin, in cell work by metabolically active cells.

Potency and affinity values are given separately. Records with an inconclusive call do not appear. Where a call stands in place of a potency, no number is given. The source made the active and inactive calls.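 How the source made its calls: active means compound whose half-maximal dose for viability loss stays within twice the top tested dose at all three treatment times; inconclusive means treatment times disagree in their calls; inactive means inactive at every treatment time.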

The values below come from PubChem BioAssay AID720600 (Broad Institute, 2013).

Consider `Cc1onc(C(=O)N2CCN(C(c3ccncc3)c3ccncc3)CC2)c1[N+](=O)[O-]`, for which the molecule was called inactive.

As to `CCC(=O)N(c1ccc(OC)c(Cl)c1)C(C(=O)NCCc1ccccc1)c1cccs1` (configuration not stated), the molecule was called inactive.
